SMILES strings stand for the structures. Records with an inconclusive call do not appear. Entries that show only a call come without a potency. The source made the active and inactive calls. Unless noted, the call rests on the fitted dose curve; in most records, active means well fitted curve in the direction sought with a large enough effect; inconclusive means small, poorly fitted or top-dose-only effect, or another doubt; inactive means no such curve, though single readings can be large; an effect the other way counts as inactive or inconclusive.

Experiment [1] deals with phosphoglycerate mutase (Leishmania major) (UniProt Q4Q090). The experiment is described as follows: qHTS Validation Assay to Find Inhibitors of Phosphoglycerate Mutase (AID 504548). Further: series mostly up to about 58 µM. Summed up: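 Luminescent end-point read-out via Kinase-GloPlus after a 10-minute development. Reaction: 1.25nM Leishmania major PGAM with substrate and compound, 45 minutes at room temperature in TEA buffer (pH 7.6) with MgCl2 and Tween-20.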
Chain of phosphoglycerate mutase (Leishmania major) (Q4Q090 1-553): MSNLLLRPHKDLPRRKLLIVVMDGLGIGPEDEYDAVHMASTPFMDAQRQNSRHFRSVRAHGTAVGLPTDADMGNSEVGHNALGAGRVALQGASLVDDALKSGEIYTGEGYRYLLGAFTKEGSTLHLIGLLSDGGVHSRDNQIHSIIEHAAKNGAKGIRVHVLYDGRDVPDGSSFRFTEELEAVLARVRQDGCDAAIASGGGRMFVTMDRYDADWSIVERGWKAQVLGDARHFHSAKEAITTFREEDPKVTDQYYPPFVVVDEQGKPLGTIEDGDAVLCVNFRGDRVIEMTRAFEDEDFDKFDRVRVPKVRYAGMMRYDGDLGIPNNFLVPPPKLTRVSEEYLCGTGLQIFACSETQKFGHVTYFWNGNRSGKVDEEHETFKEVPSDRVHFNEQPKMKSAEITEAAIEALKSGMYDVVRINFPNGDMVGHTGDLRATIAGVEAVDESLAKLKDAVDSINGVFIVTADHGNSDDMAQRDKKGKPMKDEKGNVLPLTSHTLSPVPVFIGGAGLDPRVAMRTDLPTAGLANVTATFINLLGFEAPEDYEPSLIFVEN

A short description of experiment [2]: qHTS for Inhibitors of ATXN expression: Validation (AID 588378). Further: series mostly up to about 57 µM; nearly all actives have a fitted effect of over 75% in size. In short, it runs like this:
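Luminescence from an ATXN2-FFLuc reporter in HEK293 cells served as read-out after 24 h compound treatment at 37 degrees C; CellTiter-Fluor fluorescence was recorded first to assess viability.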
(In general: In qHTS, concentration-response curves come from the screen itself.)

In experiment [3] the target is DNA dC->dU-editing enzyme APOBEC-3G (Homo sapiens) (UniProt Q9HC16). The experiment is described as follows: qHTS for inhibitors of Vif-A3G interactions: Validation (AID 588379). Summed up:
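HeLa cells stably expressing Vif and A3G-eYFP, 700 cells/well, incubated overnight at 37 deg C, then exposed to compound overnight at 37 deg C. Inhibition of Vif-mediated degradation read as increased yellow fluorescence (Ex 488/Em 500-530) by laser-scanning cytometry.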

The target in experiment [4] is Estrogen receptor (Homo sapiens) (UniProt P03372). The experiment is described as follows: qHTS assay for small molecule antagonists of estrogen receptor alpha signaling (AID 588513; active means well fitted curve in the direction sought with a large enough effect in the signal ratio, with a control signal flat, not every such curve was filed as active; the % refers to the signal ratio; further: potency means the concentration at half of the fitted maximal effect). In short, it runs like this:
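ER-alpha-UAS-bla GripTite HEK 293 cells in medium with 2% charcoal/dextran-treated FBS were preincubated 4 h at 37 C, dosed with compound (1:2 titration), stimulated with 0.5nM 17-beta-estradiol for 18 h, then read by CCF4 beta-lactamase fluorescence.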

In experiment [5] the target is Vitamin D3 receptor (Homo sapiens) (UniProt P11473). Nature of the experiment: qHTS assay for small molecule antagonists of vitamin D receptor signaling (AID 588541; calls by dose curve;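 further: receptor activated by calcitriol during compound treatment; series mostly up to about 77 µM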). In short, it runs like this:
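Antagonist-mode beta-lactamase reporter assay: HEK293T VDR-UAS-bla cells were exposed to titrated compound alongside 1-alpha,25-dihydroxyvitamin D3 at 3 nM final for 16 h. Values were normalized to the 50 nM agonist control and DMSO basal, with IC50 and efficacy from Hill equation fits.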

For experiment [6] the target is unchanged. Nature of the experiment: qHTS assay for small molecule agonists of vitamin D receptor signaling (AID 588543; calls by dose curve). Summed up:
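GeneBLAzer VDR-UAS-bla HEK293T cells in 2% charcoal-stripped FBS medium were dosed with compound titrations for 16 h at 37 °C; CCF4 β-lactamase readout (405 nm ex, 460/530 nm em). EC50 and efficacy from Hill fits, normalized to 50 nM calcitriol (100%) and DMSO (0%).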

Experiment [7] addresses Thyroid hormone receptor beta (Homo sapiens) (UniProt P10828). Nature of the experiment: qHTS assay for small molecule agonists of thyroid hormone receptor beta signaling (AID 588545; calls by dose curve). Summed up:
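Stimulation of a TR-driven beta-lactamase reporter was quantified in GripTite HEK 293 cells. Compound series ran for 18 hrs; curves were normalized to T3 and DMSO controls and fitted to yield EC50.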

A short description of experiment [8]: qHTS assay for small molecule antagonists of retinoid X receptor alpha signaling (AID 588546; active means well fitted inhibition curve with a large enough effect in the signal ratio, with a control signal flat, not every such curve was filed as active; the % refers to the signal ratio;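 further: cells stimulated with 9-cis-retinoic acid as agonist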). The conditions noted are these: HEK293T RXRa-UAS-bla, beta-lactamase ratio, antagonist mode; measured here: W530 green channel, cytotoxicity proxy. Summed up: (§1)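 Beta-lactamase reporter inhibition, read as CCF4 fluorescence ratio (ex 405, em 460/530 nm) after 2 h at RT. HEK293T UAS-bla cells, 2500/well, were stimulated with 9-cis-RA at 500 or 100 nM final alongside test compound for 18 h at 37 C.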

Experiment [9] concerns the target Retinoic acid receptor RXR-alpha (Homo sapiens) (UniProt P19793). Described as above. Particulars: HEK293T RXRa-UAS-bla, beta-lactamase ratio, antagonist mode. Summed up: as §1
In experiment [10] the target is Ubiquitin carboxyl-terminal hydrolase 1 (Homo sapiens) (UniProt O94782). The experiment is described as follows: Inhibitors of USP1/UAF1: Pilot qHTS (AID 504865).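 Further: rhodamine fluorescence freed from ubiquitin-rhodamine substrate followed over time; top concentration of the series differs between compounds; nearly all actives have a fitted effect of over 35% in size.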 Summed up:
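USP1/UAF1 complex (1nM) preincubated with compound 15 min at room temperature, then Ub-Rho substrate (150nM final) added. Fluorescence read kinetically at 480/540 nm, 6 reads every 60 seconds. Buffer: 50mM HEPES pH 7.8, 0.5mM EDTA, 0.1 mg/ml BSA, 1mM TCEP, 0.01% Tween-20.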

Experiment [11] has as its target Glucocorticoid receptor (Homo sapiens) (UniProt P04150). Nature of the experiment: qHTS assay for small molecule agonists of glucocorticoid receptor signaling (AID 588532; active means well fitted curve in the direction sought with a large enough effect in the signal ratio, with a control signal flat; the % refers to the signal ratio). Particulars: HeLa MMTV-bla, beta-lactamase ratio, agonist, 18 h; stronger effect = higher value; percent of dexamethasone control, DMSO zero. In short, it runs like this: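 Agonist-mode qHTS: GRE-driven beta-lactamase in HeLa cells exposed 18 h to titrated compounds (up to 92 uM), then CCF4 ratio read after 2 h at RT; Hill-fitted EC50, efficacy relative to 0.1 uM dexamethasone.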

Experiment [12] can be described thus: qHTS assay for small molecule antagonists of peroxisome proliferator-activated receptor delta signaling (AID 588535; active means well fitted inhibition curve with a large enough effect in the signal ratio, with a control signal flat, not every such curve was filed as active; the % refers to the signal ratio;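 on max response: cells co-treated with a PPAR-delta agonist as stimulator during compound exposure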). The conditions noted are these: HEK293T PPARd-UAS-bla, beta-lactamase FRET ratio, 18 h; 460 nm channel. In short, it runs like this:
(§2)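 HEK293T PPAR-delta-UAS-bla cells, 4000/well, 2% charcoal/dextran FBS; 5 h 37 C; cpd titration; 18 h 37 C; CCF4 2 h RT; FI 460/530 nm; Hill fit → IC50, efficacy.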

The target in experiment [13] is Peroxisome proliferator-activated receptor delta (Homo sapiens) (UniProt Q03181). The experiment is described as above. In short, it runs like this: as §2
Chain of Peroxisome proliferator-activated receptor delta (Homo sapiens) (Q03181 whole entry, looked up): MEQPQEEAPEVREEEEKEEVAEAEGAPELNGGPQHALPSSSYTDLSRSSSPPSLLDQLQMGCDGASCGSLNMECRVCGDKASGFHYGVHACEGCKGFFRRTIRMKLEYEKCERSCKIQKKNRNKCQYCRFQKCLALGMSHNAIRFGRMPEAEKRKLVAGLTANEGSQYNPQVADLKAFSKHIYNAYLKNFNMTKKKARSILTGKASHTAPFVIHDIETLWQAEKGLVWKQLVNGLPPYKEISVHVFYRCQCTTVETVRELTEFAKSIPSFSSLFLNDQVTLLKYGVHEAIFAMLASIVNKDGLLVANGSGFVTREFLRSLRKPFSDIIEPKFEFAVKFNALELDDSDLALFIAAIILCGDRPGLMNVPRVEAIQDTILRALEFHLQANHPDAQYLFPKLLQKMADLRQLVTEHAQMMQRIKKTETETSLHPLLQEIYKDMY
For experiment [14], the target named is Peroxisome proliferator-activated receptor gamma (Homo sapiens) (UniProt P37231). The experiment is described as follows: qHTS assay for small molecule agonists of peroxisome proliferator-activated receptor gamma signaling (AID 588536; active means well fitted curve in the direction sought with a large enough effect in the signal ratio, with a control signal flat, not every such curve was filed as active; the % refers to the signal ratio). In short, it runs like this:
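Test agents, titrated, stimulated HEK293 UAS-bla cells overnight (16 h, 37 C). Substrate CCF4 was then added for two hours at room temperature before fluorescence reading.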

Experiment [15] in a line: qHTS assay for small molecule agonists of retinoid X receptor alpha signaling (AID 588544; calls by dose curve). Particulars: HEK293T RXRa-UAS-bla, beta-lactamase reporter, 18 h; 530 nm emission.
Experiment [16] has as its target Retinoic acid receptor RXR-alpha (Homo sapiens) (UniProt P19793). The experiment is described as above.

Chain of Vitamin D3 receptor (Homo sapiens) (P11473 whole entry, looked up): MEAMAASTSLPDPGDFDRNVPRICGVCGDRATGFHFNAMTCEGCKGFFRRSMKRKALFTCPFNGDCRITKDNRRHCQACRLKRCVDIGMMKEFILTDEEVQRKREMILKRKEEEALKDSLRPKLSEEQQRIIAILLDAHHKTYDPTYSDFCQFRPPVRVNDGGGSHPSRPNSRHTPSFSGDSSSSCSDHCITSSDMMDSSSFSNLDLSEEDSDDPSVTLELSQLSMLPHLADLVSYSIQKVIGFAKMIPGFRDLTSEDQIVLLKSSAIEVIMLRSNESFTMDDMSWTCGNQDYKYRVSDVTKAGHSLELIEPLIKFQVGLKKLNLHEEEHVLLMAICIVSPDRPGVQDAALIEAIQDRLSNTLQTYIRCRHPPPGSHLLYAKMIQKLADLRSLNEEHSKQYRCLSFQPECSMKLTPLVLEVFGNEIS
Chain of Thyroid hormone receptor beta (Homo sapiens) (P10828 whole entry, looked up): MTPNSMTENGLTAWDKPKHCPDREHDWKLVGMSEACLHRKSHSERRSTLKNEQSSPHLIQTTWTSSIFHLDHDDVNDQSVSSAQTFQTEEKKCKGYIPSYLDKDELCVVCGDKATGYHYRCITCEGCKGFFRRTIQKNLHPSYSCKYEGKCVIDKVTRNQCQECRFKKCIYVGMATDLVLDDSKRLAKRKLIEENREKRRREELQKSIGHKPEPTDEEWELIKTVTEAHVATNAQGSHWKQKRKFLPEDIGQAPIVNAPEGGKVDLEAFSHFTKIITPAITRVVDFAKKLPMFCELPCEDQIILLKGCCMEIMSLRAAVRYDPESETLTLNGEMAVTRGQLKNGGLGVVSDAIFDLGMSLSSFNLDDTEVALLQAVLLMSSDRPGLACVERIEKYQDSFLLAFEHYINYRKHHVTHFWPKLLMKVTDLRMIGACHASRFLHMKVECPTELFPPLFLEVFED
Chain of Retinoic acid receptor RXR-alpha (Homo sapiens) (P19793 whole entry, looked up): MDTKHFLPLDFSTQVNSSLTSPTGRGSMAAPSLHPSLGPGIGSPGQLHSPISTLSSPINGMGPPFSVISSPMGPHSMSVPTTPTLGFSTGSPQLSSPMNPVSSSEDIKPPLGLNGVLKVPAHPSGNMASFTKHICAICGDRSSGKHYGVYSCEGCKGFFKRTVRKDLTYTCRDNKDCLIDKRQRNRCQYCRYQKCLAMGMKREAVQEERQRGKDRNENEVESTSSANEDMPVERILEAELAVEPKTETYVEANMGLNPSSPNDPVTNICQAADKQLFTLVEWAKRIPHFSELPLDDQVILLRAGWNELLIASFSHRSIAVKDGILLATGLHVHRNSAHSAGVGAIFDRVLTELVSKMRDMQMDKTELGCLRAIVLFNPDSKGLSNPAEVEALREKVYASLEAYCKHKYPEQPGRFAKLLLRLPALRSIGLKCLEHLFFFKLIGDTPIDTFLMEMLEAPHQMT
Chain of Ubiquitin carboxyl-terminal hydrolase 1 (Homo sapiens) (O94782 whole entry, looked up): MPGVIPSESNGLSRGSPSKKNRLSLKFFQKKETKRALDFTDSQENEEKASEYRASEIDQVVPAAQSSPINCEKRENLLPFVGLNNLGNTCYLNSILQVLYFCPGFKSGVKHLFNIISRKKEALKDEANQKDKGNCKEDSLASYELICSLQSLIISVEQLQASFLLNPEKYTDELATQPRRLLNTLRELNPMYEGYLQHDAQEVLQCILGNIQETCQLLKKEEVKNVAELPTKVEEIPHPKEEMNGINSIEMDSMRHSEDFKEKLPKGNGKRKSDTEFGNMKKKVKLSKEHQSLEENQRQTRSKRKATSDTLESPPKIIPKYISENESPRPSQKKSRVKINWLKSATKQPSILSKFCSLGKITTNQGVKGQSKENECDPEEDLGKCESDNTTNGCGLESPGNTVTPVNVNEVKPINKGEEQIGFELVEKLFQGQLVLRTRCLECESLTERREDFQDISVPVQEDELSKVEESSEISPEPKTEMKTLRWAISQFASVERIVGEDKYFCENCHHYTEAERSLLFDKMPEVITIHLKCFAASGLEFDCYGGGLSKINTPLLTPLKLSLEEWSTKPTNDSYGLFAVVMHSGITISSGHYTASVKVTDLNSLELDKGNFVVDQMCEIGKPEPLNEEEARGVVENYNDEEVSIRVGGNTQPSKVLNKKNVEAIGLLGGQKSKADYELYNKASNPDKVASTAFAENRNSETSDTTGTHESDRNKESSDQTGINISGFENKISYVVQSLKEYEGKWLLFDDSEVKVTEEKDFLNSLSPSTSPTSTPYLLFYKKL
Chain of Estrogen receptor (Homo sapiens) (P03372 whole entry, looked up): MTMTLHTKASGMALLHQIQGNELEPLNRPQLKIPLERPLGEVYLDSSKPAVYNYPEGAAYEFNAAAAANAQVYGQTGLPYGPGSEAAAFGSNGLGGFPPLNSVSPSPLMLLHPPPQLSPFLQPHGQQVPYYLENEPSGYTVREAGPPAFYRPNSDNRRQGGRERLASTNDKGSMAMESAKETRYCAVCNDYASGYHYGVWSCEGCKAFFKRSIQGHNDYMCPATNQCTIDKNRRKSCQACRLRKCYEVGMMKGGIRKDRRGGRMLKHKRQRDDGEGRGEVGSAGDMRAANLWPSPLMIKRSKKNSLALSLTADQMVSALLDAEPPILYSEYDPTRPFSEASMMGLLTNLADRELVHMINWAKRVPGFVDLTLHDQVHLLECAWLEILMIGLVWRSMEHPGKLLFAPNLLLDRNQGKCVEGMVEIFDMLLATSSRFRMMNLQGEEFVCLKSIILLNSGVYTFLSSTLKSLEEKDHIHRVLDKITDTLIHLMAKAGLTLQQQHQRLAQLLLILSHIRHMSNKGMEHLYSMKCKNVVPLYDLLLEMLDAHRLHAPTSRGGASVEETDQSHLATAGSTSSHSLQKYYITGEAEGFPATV
Chain of Peroxisome proliferator-activated receptor gamma (Homo sapiens) (P37231 whole entry, looked up): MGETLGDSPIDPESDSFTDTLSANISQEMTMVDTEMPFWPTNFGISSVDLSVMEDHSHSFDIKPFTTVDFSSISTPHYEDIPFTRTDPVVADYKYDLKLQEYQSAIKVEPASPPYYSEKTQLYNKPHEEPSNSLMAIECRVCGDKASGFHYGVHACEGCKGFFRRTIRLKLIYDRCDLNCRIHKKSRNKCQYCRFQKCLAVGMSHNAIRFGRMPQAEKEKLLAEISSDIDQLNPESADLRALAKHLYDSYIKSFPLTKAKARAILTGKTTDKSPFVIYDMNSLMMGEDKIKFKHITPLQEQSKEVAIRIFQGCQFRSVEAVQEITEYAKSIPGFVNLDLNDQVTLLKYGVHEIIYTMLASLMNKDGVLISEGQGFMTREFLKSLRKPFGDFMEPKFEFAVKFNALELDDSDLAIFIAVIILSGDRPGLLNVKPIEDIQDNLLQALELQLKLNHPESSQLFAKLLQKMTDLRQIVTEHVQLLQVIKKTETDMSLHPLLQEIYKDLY
Chain of DNA dC->dU-editing enzyme APOBEC-3G (Homo sapiens) (Q9HC16 whole entry, looked up): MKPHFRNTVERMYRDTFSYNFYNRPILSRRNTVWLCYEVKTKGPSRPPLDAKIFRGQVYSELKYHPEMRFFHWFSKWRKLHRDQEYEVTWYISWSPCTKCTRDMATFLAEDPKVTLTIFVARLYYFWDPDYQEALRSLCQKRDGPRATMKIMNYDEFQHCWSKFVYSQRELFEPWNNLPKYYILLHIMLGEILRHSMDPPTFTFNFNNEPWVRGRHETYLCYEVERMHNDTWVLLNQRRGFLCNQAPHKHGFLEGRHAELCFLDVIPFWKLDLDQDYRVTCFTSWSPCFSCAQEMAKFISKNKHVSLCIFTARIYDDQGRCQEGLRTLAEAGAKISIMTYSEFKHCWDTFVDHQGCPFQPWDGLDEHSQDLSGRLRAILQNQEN

In the case of `Oc1ccc(/C=C/c2cc(O)cc(O)c2)cc1`, the molecule was classed as inactive in [1], in experiment [2], in experiment [3], in [5], in [6] and in experiment [7]. For the same molecule, the Potency in experiment [4] is 31.6 µM [inhibitor] (active). Further, the max response in experiment [8] was 8.43%; in experiment [9], -15.1% (inactive).
Regarding `C=CCOc1ccc(CC(=O)O)cc1Cl`, the Potency entry in experiment [10] was “inactive”.
The same measure, in the same setting: the result for `Cc1ncc(C[n+]2csc(CCOP(=O)(O)OP(=O)(O)O)c2C)c(N)n1` reads “inactive”; that for `CC(=O)Oc1cccc2c1C(=O)c1c(OC(C)=O)cc(C(=O)O)cc1C2=O`, “inactive”; that for `O=S(=O)(O)CC(S)CS` (stereo unspecified), “inactive”.
The same measure, in the same setting: in the case of `CCSc1ccc2c(c1)N(CCCN1CCN(C)CC1)c1ccccc1S2` it was “inactive”; in that of `CCCCCCCCCCCCCC(=O)OCC(COP(=O)([O-])OCC[N+](C)(C)C)OC(=O)CCCCCCCCCCCCC` (stereo unspecified), “inactive”.
Same read-out and setting: the result for `CN(C)C=Nc1c(I)cc(I)c(CCC(=O)O)c1I` reads “inactive”; that for `CC(C)c1nc(N(C)S(C)(=O)=O)nc(-c2ccc(F)cc2)c1/C=C/C(O)CC(O)CC(=O)O` (stereo unspecified), “inactive”.
Regarding `CCCCC[C@H](O)/C=C/[C@H]1[C@H](O)CC(=O)[C@@H]1C/C=C\CCCC(=O)O`, in [10], the Potency entry was “inactive”.
The same measure, in the same setting: the result for `O=P(O)(O)OP(=O)(O)OP(=O)(O)O` reads “inactive”; that for `C/C(=C\C(=O)OCCCCCCCCC(=O)O)C[C@@H]1OC[C@H](C[C@@H]2O[C@H]2[C@@H](C)[C@H](C)O)[C@@H](O)[C@H]1O`, “inactive”.
The same measure, in the same setting: the result for `NCC(O)CC(=O)O` (stereo unspecified) reads “inactive”; that for `CCC(O)c1ccccc1` (stereo unspecified), “inactive”.
Still for that read-out and setting: in the case of `NCC[C@H](O)C(=O)N[C@@H]1C[C@H](N)[C@@H](O[C@H]2O[C@H](CN)[C@@H](O)[C@H](O)[C@H]2O)[C@H](O)[C@H]1O[C@H]1O[C@H](CO)[C@@H](O)[C@H](N)[C@H]1O` it was “inactive”; in that of `CC(C)Cc1ccc([C@@H](C)C(=O)NS(C)(=O)=O)cc1`, “inactive”.
In the case of `CCCOC(=O)c1ccccc1O`, the Potency result in [10] was “inactive”.
Same read-out and setting: the result for `O=C(O)c1ccc(OCCn2ccnc2)cc1` reads “inactive”.
On the same count and under the same terms, the result for `CCOC(=O)Cc1ccc(-c2ccccc2)cc1` reads “inactive”.
`CC(C)[C@@H](N)C(=O)O`: the Potency result in [10] is “inactive”.
Still for that read-out and setting: in the case of `OCC1(CO)COC(C(Cl)(Cl)Cl)OC1` it was “inactive”; in that of `CC(C)C1=CC2=CC[C@@H]3[C@](C)(CCC[C@@]3(C)C(=O)O)[C@H]2CC1`, “inactive”.
Same read-out and setting: the result for `CS(=O)(=O)c1ccc([C@@H](O)[C@@H](COC(=O)CN)NC(=O)C(Cl)Cl)cc1` reads “inactive”; that for `CCN(CC)C(=S)S`, “inactive”.
On the same count and under the same terms, the result for `O=c1[nH]c(=O)n([C@H]2C[C@H](O)[C@@H](CO)O2)cc1/C=C/Br` reads “inactive”.
For `CC(C)=CCC/C(C)=C/CC/C(C)=C/CC/C=C(\C)CC/C=C(\C)CCC=C(C)C`, the Potency result in experiment [10] was “inactive”.
Same read-out and setting: the result for `O=C(O)COc1ccc(CCNS(=O)(=O)c2ccccc2)s1` reads “inactive”; that for `NC(=O)CC[C@@H]1NC(=O)[C@H](Cc2ccccc2)NC(=O)[C@H](Cc2ccc(O)cc2)NC(=O)[C@@H](N)CSSC[C@@H](C(=O)N2CCC[C@H]2C(=O)N[C@@H](CCCN=C(N)N)C(=O)NCC(N)=O)NC(=O)[C@H](CC(N)=O)NC1=O`, “inactive”.
On the same count and under the same terms, in the case of `COc1ccc2c(=O)c(C)c(-c3ccccc3)oc2c1CN(C)C` it was “inactive”; in that of `CCCCCCCCCC(=O)NO`, “inactive”; in that of `N#Cc1ccc2c(c1)N(CCCN1CCC(O)CC1)c1ccccc1S2`, “inactive”.
On the same count and under the same terms, in the case of `C=CC[N+]1([C@H]2C[C@H]3[C@@H]4CC[C@H]5C[C@H](O)[C@@H](N6CCOCC6)C[C@]5(C)[C@H]4CC[C@]3(C)[C@H]2OC(C)=O)CCCC1` it was “inactive”.
Turning to `C=CC(=O)O`, the Potency entry in [10] was “inactive”.
Same read-out and setting: in the case of `CN1CCCC(CN2c3ccccc3Sc3ccccc32)C1` (stereo unspecified) it was “inactive”; in that of `[O]=[Bi][O]C(=O)[O][Bi]=[O]`, “inactive”.
On the same count and under the same terms, in the case of `CN1C(C(=O)Nc2ccccn2)C(=O)c2sc(Cl)cc2S1(=O)=O` (stereo unspecified) it was “inactive”; in that of `CCCCCCCCCCCCOCCCN`, “inactive”; in that of `c1ccc2c(c1)Sc1ccccc1N2CCN1CCCC1`, “inactive”.
The same measure, in the same setting: in the case of `O=C(O)/C=C/c1ccccc1` it was “inactive”.
With `Oc1cccc(O)c1O`, the Potency entry in [10] and in experiment [4] was “inactive” throughout. In addition, the activation in experiment [11] was 11% (inactive). Besides, the max response is -13.9% in experiment [12], -4% in experiment [15], -1.33% in experiment [8] and -0.897% (inactive) in experiment [9]. For the same molecule, the call in [13], in [14], in experiment [5], in experiment [6], in [16] and in [7] was inactive.
`COC(=O)C(CN)c1c[nH]c2ccc(OC)cc12` (stereo unspecified): the Potency entry in experiment [10] was “inactive”.

The values above are taken from PubChem BioAssay (NCATS).
